Laboratory results taken from the supplement of paper PMC6555819.

Columns and labels:
Experiment in all cases: PBM binding z-score (relative to random genomic background probes); higher = stronger binding; sequences stand for … in GC…GCGATTGACAGCGTAGAATGAAGG
[1] = test system: FXR:RXRa (NR concentration 270 nM, RXRa partner concentration 90 nM)
Outline: (§1)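 Each nuclear receptor dimer, without ligand, was incubated for 1 h on custom Agilent 4×180K protein-binding microarrays. Binding was detected with antibodies against each partner (one per run), and scanned fluorescence was regression-normalized. The binding z-scores are referenced to random human genomic background probes.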

[2] = test system: LXRa:RXRa (NR concentration 270 nM, RXRa partner concentration 90 nM)
Outline: as §1

[3] = test system: LXRa homodimer (NR concentration 270 nM)
Outline: as §1

[4] = test system: LXRb:RXRa (NR concentration 270 nM, RXRa partner concentration 90 nM)
Outline: as §1

[5] = test system: LXRb homodimer (NR concentration 270 nM)
Outline: as §1

[6] = test system: PPARa:RXRa (NR concentration 270 nM, RXRa partner concentration 90 nM)
Outline: as §1

[7] = test system: PPARg:RXRa (NR concentration 180 nM, RXRa partner concentration 90 nM)
Outline: as §1

[8] = test system: PPARg:RXRa 270nM:90nM, anti-RXR (NR concentration 270 nM, RXRa partner concentration 90 nM)
Outline: as §1

[9] = test system: PPARg:RXRa 30nM:10nM, anti-RXR (NR concentration 30 nM, RXRa partner concentration 10 nM)
Outline: as §1

[10] = test system: PPARg:RXRa 90nM:30nM, anti-RXR (NR concentration 90 nM, RXRa partner concentration 30 nM)
Outline: as §1

[11] = test system: PPARg:RXRa DBDmut IVT, anti-RXR (DBD mutation: RXRa K156A/R161A, NR concentration 270 nM, RXRa partner concentration 90 nM)
Outline: as §1

[12] = test system: PPARg:RXRa IVT, anti-PPARg (NR concentration 270 nM, RXRa partner concentration 90 nM)
Outline: as §1

[13] = test system: PPARg DBDmut:RXRa IVT, anti-PPARg (DBD mutation: PPARg1 K132A/R137A, NR concentration 270 nM, RXRa partner concentration 90 nM)
Outline: as §1

[14] = test system: PPARg DBDmut IVT, anti-PPARg (DBD mutation: PPARg1 K132A/R137A, NR concentration 270 nM)
Outline: as §1

[15] = test system: PPARg homodimer (NR concentration 180 nM)
Outline: as §1

[16] = test system: PXR:RXRa (NR concentration 270 nM, RXRa partner concentration 90 nM)
Outline: as §1

[17] = test system: PXR homodimer (NR concentration 270 nM)
Outline: as §1

[18] = test system: RARa:RXR (NR concentration 270 nM, RXRa partner concentration 90 nM)
Outline: as §1

[19] = test system: RARa homodimer (NR concentration 270 nM)
Outline: as §1

Sequence	PBM binding z-score [1]	PBM binding z-score [2]	PBM binding z-score [3]	PBM binding z-score [4]	PBM binding z-score [5]	PBM binding z-score [6]	PBM binding z-score [7]	PBM binding z-score [8]	PBM binding z-score [9]	PBM binding z-score [10]	PBM binding z-score [11]	PBM binding z-score [12]	PBM binding z-score [13]	PBM binding z-score [14]	PBM binding z-score [15]	PBM binding z-score [16]	PBM binding z-score [17]	PBM binding z-score [18]	PBM binding z-score [19]
AGTCAAAGTTCACGACGAGGTAACGTAAAGCACG	7.08	6.16	3.15	3.94	0.875	5.45	7.81	7.17	4.47	6.41	0.0759	3.83	0.65	1.24	4	5.24	2.18	5	1.23
CCGACGGGGGCAAGGTTACCATAACGCACAGCCA	3.14	3.01	0.301	4.21	3.34	3.96	2.74	3.36	1.37	2.84	1.63	2.94	2.07	2.52	1.9	2.63	0.67	3.36	0.881
CCTACTGGGCCACGAAAGGTAATTGATTCAGTGA	-0.128	-0.227	-0.337	-0.403	-0.777	1.1	1.63	1.38	-0.0637	0.669	5.29	5.07	0.766	-0.144	0.00713	-0.257	-0.335	-0.102	0.0551
CGAACTAGCTCAAGGACAGTGAATCTCCGCACGC	0.148	-0.503	0.172	-0.398	-0.571	-0.568	0.277	-0.53	-0.374	-0.661	0.26	-0.559	-0.68	-0.183	-0.00792	-0.255	-0.354	-0.192	-0.143
ACAGACAGGTGAGTGAAGGTCACTCAGCTGGACG	2.41	2.98	0.517	1.82	-0.302	2.61	1.51	1.98	0.232	1.46	0.842	2.27	0.253	0.153	1.49	3.66	0.106	2.82	0.0123
TAGCCTAGGTCCTTCAGGGGCCAGTATAGAAAGC	-0.77	-0.784	-0.674	-0.628	-0.884	-0.292	-0.229	-0.451	-0.73	-0.359	-1.03	-0.0823	-0.672	0.051	-0.932	-0.686	-0.979	-0.334	-0.852
CGTCGGAGGACAACAGGAGGTCAGAGCTGCCAGA	1.46	2.29	2.3	1.48	-0.649	1.98	0.434	0.482	-0.532	0.226	0.202	0.616	-1.5	-1.4	2.42	2.5	0.93	2.58	0.114
CCTACTGGGCGAAGGTCATTGATCAGTCAAAGCA	2.76	2.99	0.677	2.83	-0.515	3.86	3.62	4.54	2.12	4.26	0.342	2.33	-1.21	-0.935	2.36	3.04	0.36	3.75	-0.327
GCTGCTAGGTAAGGTTGGTCAGCTAACGGGTACG	-0.225	-0.495	-0.455	-0.746	-0.795	-0.411	-0.199	-0.51	-0.761	-0.734	0.515	0.0144	-1.12	-0.451	-0.00134	-0.363	-0.442	-0.608	-0.745
AGTCAAATTTCATCTAGGTAACGTAAGATATGCT	-0.224	-0.221	0.168	0.0477	0.362	0.347	1.02	0.0693	0.291	0.178	0.205	2.04	1.11	1.49	0.098	-0.111	-0.176	0.369	0.837
CGTTCAAGGTCATAGGAGGTCAGTGAAGACAGAT	7.91	7.81	5.4	6.52	1.26	6.19	6.82	6.49	2.97	5.27	3.95	5.26	1.34	2.03	5.42	6.86	5.84	6.33	3.73
CCTACTGGGCCAAGGTCATTGCTCAGTCAAAGCA	3.09	3.01	0.828	2.83	-0.46	3.63	3.88	4.33	1.07	3.55	3.53	4.65	0.15	-1.36	1.17	3.36	0.887	3.01	-0.436
CGTCAAAGTTCAACTAAGGTAACGTATAGCACGC	7.12	6.07	4.63	4.52	2.2	5.23	5.1	5.56	2.29	4.48	0.646	2.49	2.35	1.51	3.82	5.78	5.22	4.65	2.34
GATACAGAGTCAGCTAGAGGCCAGAGTATGGAAA	-0.527	-0.699	-0.703	-0.919	-1.16	-0.619	0.312	-0.242	-0.296	-0.352	-0.664	-0.657	-0.407	-0.534	-0.64	-0.537	-0.489	-0.487	-0.438
CATACAGGGTCCGCTAGGCCAGAGTAGGGACGGC	-0.192	-0.435	-0.418	-0.869	-0.218	-1.11	0.155	-0.418	-0.876	-0.844	-1.42	-0.128	0.386	-0.456	-0.436	-0.819	-0.353	-0.535	-0.0023
